Measurements from PubChem BioAssay AID651820 (National Center for Advancing Translational Sciences (NCATS), 2012).
Hit rate of the full screen: of about 340,000 compounds, about 12,000 (3.5%) were called active. About 18% were inconclusive and are not listed. The list comes from a sample in which actives are over-represented; it also holds similar structures and randomly drawn compounds. Unmarked numbers belong to inactive results. The call rests on the fitted dose curve; in most records, active means well fitted inhibition curve with a large enough effect; inconclusive means small, poorly fitted or top-dose-only effect, or another doubt; inactive means no such curve, though single readings can be large or run the other way.

Assay: qHTS Assay for Inhibitors of Hepatitis C Virus (HCV)
Details: Huh7.5.1 HCVcc-Cre infection, luciferase reporter, 44 h; series mostly up to 41.8 µM; activity change, negative = inhibition: at the top concentration
How it was run: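 Compounds are dispensed onto cells plated 4 h earlier at 1,000 per well, with HCVcc-Cre virus (about 0.5 moi) added next. Following 44 h of culture, luminescent signal is measured for 15 sec after 15 min with substrate at room temperature.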
On the % scale 0 is the no-effect control and ±100 the full control effect; potency means the concentration at half of the fitted maximal effect.

Row | SMILES | activity change, negative = inhibition | Potency
1 | CCN(c1ccccc1)S(=O)(=O)c1ccc(C(=O)Nc2ccccc2OC)cc1 | -15.4% | –
2 | CCOc1ccc(S(=O)(=O)N2CCN(C(=S)NCC3CCCO3)CC2)cc1 (configuration not stated) | -4.09% [at 8.37 µM] | –
3 | C=CCN1C=C(C(=O)c2ccccc2)C(=O)CC1 | 39% | –
4 | O=C(COC(=O)COc1cccc(F)c1)NCC1CCCCC1 | 28.3% | –
5 | COc1ccc(C(=O)N2CC3(C)CC2CC(C)(C)C3)cc1OC (configuration not stated) | -1.53% | –
6 | COC(=O)C1=C(c2ccc(F)cc2OCc2ccccc2)C[C@@H]2CC[C@H]1N2C(=O)NCc1ccc2[nH]ccc2c1 | -27.8% | –
7 | CCOC(=O)[C@H]1[C@H]2COc3ccccc3[C@@H]2N2C(=O)CN(Cc3ccccc3)C(=O)[C@@]12C | 1.73% | –
8 | Cc1oc2c(c1C(=O)N1CCOCC1)C(=O)c1ccccc1C2=O | – | 5.62 µM (active)
9 | CC(Oc1cccc(Cl)c1)C(=O)Nc1ccc(S(=O)(=O)Nc2ncccn2)cc1 (configuration not stated) | 14.9% | –
10 | COC(=O)COc1ccc(S(=O)(=O)Nc2ccc(NC(C)=O)cc2)cc1 | 0.696% | –
11 | CN1CCN(c2ccc(NC(=O)c3cc(Cl)c4c(c3)OCCO4)cc2)CC1 | – | 10 µM (active)
12 | CC(C)(C)Nc1nc(-c2ccccn2)nc2ccccc12 | – | 4.47 µM (active)
13 | CC1=CC(=NNS(=O)(=O)c2ccc([N+](=O)[O-])cc2)CC(C)(C)C1 | 2.6% | –
14 | O=C1N/C(=C/c2cccn2-c2ccccc2)C(=O)N1c1cccc(Cl)c1 | 0.25% | –
15 | CC(=O)OC1C2(CC3N4C(=O)C5(CO)SSC4(CC31O)C(=O)N5C)OC(C)C(C)(C)C2=O (configuration not stated) | – | 0.562 µM (active)
16 | C=CCn1c(SCC(=O)NCCCO)nc2sc3c(c2c1=O)CCC3 | -6.08% | –
17 | CN(C(=O)CSc1nnc(C2CC2)n1C)C1CCCc2ccccc21 (configuration not stated) | 14.8% | –
18 | COc1ccc(NS(=O)(=O)c2ccc(Oc3c(C#N)cccc3C#N)cc2)cc1 | – | 17.8 µM (active)
19 | COC(=O)C1=C(c2cccc(OCc3ccccc3)c2)C[C@@H]2CC[C@H]1N2C(=O)NNCc1ccccc1 | -21.4% | –
20 | CCCCC[C@@H]1C=C(C(=O)O)[C@H](c2ccc(C#N)cc2)N1S(=O)(=O)c1ccc(C)cc1 | -5.15% | –
21 | O=C(CSc1c2c(nc3ccc(Cl)cc13)CCCC2)NCc1ccco1 | -25.9% | –
22 | Cc1ccc(-c2csc(C(C#N)=C(O)CN3CCN(C(=O)c4ccco4)CC3)n2)cc1 | 6.31% | –
23 | Cc1nc2ccccc2c(C(=O)O)c1-c1ccccn1 | 9.5% | –
24 | O=S(=O)(NCCCc1ccccc1)c1ccc(Br)cc1 | 16.7% | –
25 | O=C(Cn1cnc2c(OCc3ccccc3)ncnc21)NCc1nc2ccccc2[nH]1 | -17.2% | –

Row | SMILES | activity change, negative = inhibition | Potency
26 | CN(C)CCNC(=O)/C(=C/c1cccc([N+](=O)[O-])c1)NC(=O)c1ccccc1 | 15.7% | –
27 | O=C(NCCC(=O)N1O[C@@H]2C=C[C@H]1C2)OCC1c2ccccc2-c2ccccc21 | -5.37% | –
28 | COc1ccccc1CNC(=O)COn1nnc2ccc(S(=O)(=O)N3CCOCC3)cc21 | -9.22% | –
29 | C[C@H](NS(=O)(=O)c1ccc(Cl)cc1)C(=O)OCC(=O)N1CCOCC1 | 9.77% | –
30 | S=C(NCC1CCCO1)N1CCN(c2ccc(Cl)c(Cl)c2)CC1 (configuration not stated) | – | 10 µM (active)
31 | O=C(NC(=O)c1ccccc1)NC(=O)c1ccccc1 | 10.5% | –
32 | CC(=O)c1ccc(NC(=O)C(C)OC(=O)c2ccc(NS(=O)(=O)c3ccc4[nH]c(=O)[nH]c4c3)cc2)cc1 (configuration not stated) | -5.4% | –
33 | CCOC(=O)c1ccccc1C(=O)N1CCOCCOCCOCC1 | 6.73% | –
34 | O=C(Nc1ccon1)c1nc[nH]c1C(=O)NCc1ccccc1 | -2.4% | –
35 | Cn1c(CC(=O)NNC(=O)c2ccccc2F)nc2ccccc21 | 8.68% | –
36 | CN(C)S(=O)(=O)c1ccc(N2CCCC2)c(C(=O)Nc2ccc(Br)cc2F)c1 | -2.12% | –
37 | COc1ccccc1NC(=O)N1C[C@@H]2C[C@@H](C1)c1cccc(=O)n1C2 | – | 1 µM (active)
38 | O=C(CSc1nc2cc3c(cc2c(=O)n1CCC1=CCCCC1)OCO3)NCc1ccco1 | 5.78% | –
39 | C=CCOc1cccc(C2C(C(=O)c3ccc(C)o3)=C(O)C(=O)N2c2nnc(C)s2)c1 (configuration not stated) | 3.6% | –
40 | Cc1ccc(Nc2c3c(nc4ccccc24)CCC3)cc1 | -80.9% | –
41 | COc1ccc(S(=O)(=O)N(C)CC(=O)NCCCN2CCOCC2)cc1Cl | 1.4% | –
42 | Cc1cccc(NS(=O)(=O)c2ccc(C)c(C(=O)NCc3cccnc3)c2)c1 | 2.68% | –
43 | O=C(Nc1ccc(N2CCOCC2)cc1)c1ccc2c(c1)OCO2 | -29.1% | –
44 | CCn1c(=S)[nH]c2cc(S(=O)(=O)N3CCOCC3)ccc21 | 7.96% | –
45 | COc1cccc(OC)c1C(=O)NC(=S)N1C[C@H]2C[C@H](C1)c1cccc(=O)n1C2 | 24.9% | –
46 | COc1ccc(C(=O)NCCCN2CCOCC2)cc1Br | 5.73% | –
47 | c1ccc(-c2noc(-c3cccs3)n2)nc1 | 12.5% | –
48 | CN1CCN(c2ccc(NC(=O)c3ccc4c(c3)OCCO4)cc2Cl)CC1 | -11% | –
49 | COc1ccc(S(=O)(=O)N(C)C[C@@H]2Oc3ccc(NS(=O)(=O)c4cn(C)cn4)cc3C(=O)N([C@@H](C)CO)C[C@@H]2C)cc1 | 10.5% | –
50 | CC(NS(=O)(=O)c1ccc(Br)cc1)C(=O)NCC1CCCO1 (configuration not stated) | -15.1% | –

Row | SMILES | activity change, negative = inhibition | Potency
51 | Cc1cc(Br)ccc1NC(=O)CN(C)C(=O)CN1C(=O)NC2(CCCC2)C1=O | -8.88% | –
52 | C=CCn1c(CSc2nc3ccccc3s2)nnc1SCC(=O)NCc1ccco1 | – | inactive
53 | CC(=O)Nc1ccc(Nc2c3ccccc3nc3ccccc23)cc1 | – | 7.08 µM (active)
54 | Cc1cccc(NC(=O)N2CC3CC(C2)c2cccc(=O)n2C3)c1 (configuration not stated) | 18.3% | –
55 | C=C(C)Cn1c(SCC(=O)NCc2ccco2)nc2sc3c(c2c1=O)CCC3 | – | 8.91 µM (active)
56 | COc1cccc(NC(=O)COc2cccnc2[N+](=O)[O-])c1 | -4.63% | –
57 | CC(C)COc1ccc(C(=O)NNC(=O)CCC(=O)c2cccs2)cc1 | 1.77% | –
58 | COc1ccc(S(=O)(=O)N2CCN(C(=S)NCC3CCCO3)CC2)cc1OC (configuration not stated) | -3% | –
59 | CC(O)C(NS(=O)(=O)c1ccc(Cl)cc1)C(=O)OCc1cc([N+](=O)[O-])cc2c1OCOC2 (configuration not stated) | – | 10 µM (active)
60 | COCCN(Cc1ccccc1)C(=O)Cc1ccc(S(=O)(=O)N2CCOCC2)s1 | 0.153% | –
61 | COc1ccccc1C(=O)N1CC2(C)CC1CC(C)(C)C2 (configuration not stated) | -12.3% | –
62 | CCCC(CNC(=O)COC(=O)C1=NNC(=O)CC1)c1ccc(Cl)cc1Cl (configuration not stated) | 2.1% | –
63 | CCCCN1CC(COCc2ccccc2)OCCS1(=O)=O (configuration not stated) | -20.5% | –
64 | CC(=O)NCc1ccc(-c2csc(NC(=O)CCCc3nc4ccccc4c(=O)[nH]3)n2)cc1 | -4.47% | –
65 | COC(=O)C(C)Sc1nc2c(c(=O)n(C)c(=O)n2C)n1Cc1cccc(C)c1 (configuration not stated) | – | inactive
66 | COc1ccc(/C=N/NC(=O)c2cc(-c3cccc(C)c3)nc3ccccc23)cc1O | -28.4% | –
67 | Cc1ccc(C(=O)N/C(=C/c2ccc(-c3cccc([N+](=O)[O-])c3)o2)C(=O)NCCCN(C)C)cc1 | – | 11.2 µM (active)
68 | O=C(OCCN1C(=O)c2ccccc2C1=O)[C@@H]1CC(O)CN1S(=O)(=O)c1ccccc1[N+](=O)[O-] (some centres not stated) | -3.9% | –
69 | CC(=O)Nc1ccc(NC(=O)COc2ncnc3ccccc23)cc1 | 25.3% | –
70 | O=C(CSc1nc2ccc(Nc3nc(N4CCOCC4)nc(N4CCOCC4)n3)cc2s1)NCc1ccco1 | – | 5.01 µM (active)
71 | COc1ccc(/C=N/NS(=O)(=O)c2ccc(NC(C)=O)cc2)cc1 | -10.6% | –
72 | CN(C)c1ccc(/C=C2\NC(=S)N(Cc3ccccc3)C2=O)cc1 | -24.6% | –
73 | COc1cccc(NC(=O)c2nn(C34CC5CC(CC(C5)C3)C4)cc2[N+](=O)[O-])c1 | – | 31.6 µM (active)
74 | COc1ccc(S(=O)(=O)N2CCN(c3cnccn3)CC2)cc1 | 16.3% | –
75 | O=C(O)C(=Cc1ccccc1[N+](=O)[O-])c1ccccc1 | 5.61% | –

Row | SMILES | activity change, negative = inhibition | Potency
76 | N#C/C(=C/c1ccc(-c2ccccc2[N+](=O)[O-])o1)C(=O)NCCN1CCCCC1 | -12.9% | –
77 | COC(=O)C1=C(c2ccccc2OCc2ccccc2)C[C@@H]2CC[C@H]1N2C(=O)NCc1ccc(OC)cc1 | – | 11.2 µM (active)
78 | O=C1/C(=C\c2ccsc2)NC(=S)N1c1ccccc1 | – | 11.2 µM (active)
79 | Cc1cccc(Cn2c(N3CCN(c4ccccc4)CC3)nc3c2c(=O)n(C)c(=O)n3C)c1 | – | 14.1 µM (active)
80 | Cc1ccc(Cc2cnc(NC(=O)/C(C#N)=C/c3ccc(-c4cccc([N+](=O)[O-])c4)o3)s2)cc1 | -8.13% | –
81 | CC1(C)CC2CC(C)(CN2c2ncnc3ccc(Br)cc23)C1 (configuration not stated) | – | 10 µM (active)
82 | O=C(NC1=CC(=O)c2ccccc2C1=O)c1ccccc1 | – | 6.31 µM (active)
83 | O=C(COC(=O)CCCN1C(=O)c2cccc3cccc(c23)C1=O)NC1CCS(=O)(=O)C1 (configuration not stated) | 10.7% | –
84 | COc1ccc(-c2ccc(CNCCCN3CCOCC3)o2)cc1Cl | – | 11.2 µM (active)
85 | Cc1noc(C)c1C(=O)N1CCOCC1 | -3.5% | –
86 | COc1ccc2[nH]c3c(c2c1)CCN1C(=O)C(CC(=O)NCCCN(C)C)C[C@H](C(=O)N2CCOCC2)[C@@]31CCC1CCCC1 (some centres not stated) | -0.0933% | –
87 | Cn1c(=O)c2c(nc(CN3CCOCC3)n2Cc2ccccc2)n(C)c1=O | 2.12% | –
88 | O=C1CC[C@@H]2CC3(C[C@@H]4CCN1[C@H]24)Nc1cc([N+](=O)[O-])ccc1NC3=NC1CCCCC1 (some centres not stated) | 22.9% | –
89 | CC(C)c1ccc(S(=O)(=O)N2CCN(C(C)C(=O)NC3CCCC3)CC2)cc1 (configuration not stated) | -12.7% | –
90 | O=C1C=C(NS(=O)(=O)c2ccccc2)C(=O)c2ccccc21 | -5.95% | –
91 | Nc1ccccc1SCc1cc([N+](=O)[O-])cc2c1OCOC2 | -22.1% | –
92 | O=C(CCNS(=O)(=O)c1ccc(Br)cc1)NCC1CCCO1 (configuration not stated) | 9.8% | –
93 | CCOc1ccc(NC(=O)c2ccc(NC(=O)CN3C(=O)C(=O)N(CC(C)C)C3=O)cc2)cc1 | -8.34% | –
94 | C=CCNC(=O)/C(=C\c1cccc([N+](=O)[O-])c1)NC(=O)c1ccccc1 | -1.28% | –
95 | N#C/C(=C\c1ccc(-c2cccc([N+](=O)[O-])c2)o1)C(=O)NCCN1CCOCC1 | – | 14.1 µM (active)
96 | COc1cccc(NC(=O)c2ccc(Cn3cc([N+](=O)[O-])cn3)o2)c1 | -3.39% | –
97 | OC(CNCC1CCCO1)Cn1c2ccc(Br)cc2c2cc(Br)ccc21 (configuration not stated) | – | 35.5 µM (active)
